In PubChem BioAssay (Tox21):
Values joined by “and” are separate entries in the source; they are usually repeats but may differ in a detail not shown here. Identical values can stand only once. Results filed as inconclusive are left out. Entries that show only a call come without a potency. Active and inactive are the calls of the source. Unless noted, the call rests on the fitted dose curve; in most records, active means well fitted curve in the direction sought with a large enough effect in the repeat runs; inconclusive means weak or mixed curves; inactive means no such curve, though single readings can be large; an effect the other way counts as inactive or inconclusive.

Legend:
[1] = qHTS assay to identify aromatase inhibitors - cell viability counter screen (AID 743084);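 further: cells stimulated with testosterone during compound exposure; nearly all actives have a fitted effect of over 55% in size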; further: potency means the concentration at half of the fitted maximal effect
[2] = target: Aryl hydrocarbon receptor (Homo sapiens) (UniProt P35869); assay: qHTS assay to identify small molecule that activate the aryl hydrocarbon receptor (AhR) signaling pathway (AID 743085); further: nearly all actives have a fitted effect of over 15% in size; further: potency means the concentration at half of the fitted maximal effect;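 on activation: HG2L7.5c1 human HepG2 liver cells with stably integrated DRE-driven firefly reporter; series mostly up to about 70 µM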
Outline: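 Compounds were tested in HepG2 hepatocellular carcinoma cells harbouring a stably integrated luciferase gene under control of 20 DREs. Increased reporter signal after 24 h treatment at 37C was taken as AhR activation.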

[3] = qHTS assay to identify small molecule that activate the aryl hydrocarbon receptor (AhR) signaling pathway - cell viability counter screen (AID 743086); further: nearly all actives have a fitted effect of over 45% in size; further: potency means the concentration at half of the fitted maximal effect
Outline: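 HepG2-AhR-luc (HG2L7.5c1) cells, 4000/well, treated 24 h at 37 C with compound; viability measured as CellTiter-Fluor fluorescence after 30 min in the same wells as the luciferase read.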

[4] = qHTS assay to identify small molecule antagonists of the peroxisome proliferator-activated receptor gamma (PPARg) signaling pathway - cell viability counter screen (AID 743194); further: nearly all actives have a fitted effect of over 55% in size; further: potency means the concentration at half of the fitted maximal effect
Outline: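 Cytotoxicity counter screen in PPARg-bla HEK293H cells, same wells as reporter assay. Compounds plus 50 nM rosiglitazone (final) for 17 h at 37 C, then viability read by CellTiter-Glo luminescence.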

[5] = qHTS assay for small molecule agonists of the antioxidant response element (ARE) signaling pathway (AID 743202; active means well fitted activation curve with a large enough effect in the signal ratio in the repeat runs, not every such curve was filed as active; the % refers to the signal ratio; further: potency means the concentration at half of the fitted maximal effect)
Outline: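 Agonist mode reporter screen: HepG2 cells with ARE-controlled beta-lactamase are incubated with test compounds for 16 h at 37 C, and beta-lactamase activity is measured as fluorescence of cleaved B/G FRET substrate.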

[6] = qHTS assay for small molecule agonists of the antioxidant response element (ARE) signaling pathway - cell viability counter screen (AID 743203; calls by dose curve; further: nearly all actives have a fitted effect of over 55% in size; further: potency means the concentration at half of the fitted maximal effect)
Outline: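 CellSensor ARE-bla HepG2 cells, 2,000 per well, rested 5 hrs at 37C/5% CO2, then exposed to compound in DMSO for 16 hrs; viability read as CellTiter-Glo luminescence after 30 min at room temperature, in the reporter wells.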

[7] = qHTS assay for small molecule activators of the heat shock response signaling pathway - cell viability counter screen (AID 743209); further: nearly all actives have a fitted effect of over 50% in size
Outline: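 CellSensor HSE-bla HeLa cells, plated overnight at 37 C/5% CO2, were exposed to compounds in DMSO for 5 h at 37 C. Viability was then read in the same wells by CellTiter-Glo luminescence after 30 min at room temperature.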

[8] = qHTS assay for small molecule activators of the heat shock response signaling pathway (AID 743210; active means well fitted activation curve with a large enough effect in the signal ratio in the repeat runs, with a control signal flat, not every such curve was filed as active; the % refers to the signal ratio;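 further: HeLa cells with beta-lactamase reporter driven by heat shock elements; series mostly up to about 63 µM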)
Outline: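 Quantitative high-throughput format using an engineered HeLa line in which heat shock response elements drive beta-lactamase; after 5 h with compound, cells received a B/G FRET substrate and fluorescence was read.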

Aryl hydrocarbon receptor (Homo sapiens), sequence (P35869 whole entry, looked up): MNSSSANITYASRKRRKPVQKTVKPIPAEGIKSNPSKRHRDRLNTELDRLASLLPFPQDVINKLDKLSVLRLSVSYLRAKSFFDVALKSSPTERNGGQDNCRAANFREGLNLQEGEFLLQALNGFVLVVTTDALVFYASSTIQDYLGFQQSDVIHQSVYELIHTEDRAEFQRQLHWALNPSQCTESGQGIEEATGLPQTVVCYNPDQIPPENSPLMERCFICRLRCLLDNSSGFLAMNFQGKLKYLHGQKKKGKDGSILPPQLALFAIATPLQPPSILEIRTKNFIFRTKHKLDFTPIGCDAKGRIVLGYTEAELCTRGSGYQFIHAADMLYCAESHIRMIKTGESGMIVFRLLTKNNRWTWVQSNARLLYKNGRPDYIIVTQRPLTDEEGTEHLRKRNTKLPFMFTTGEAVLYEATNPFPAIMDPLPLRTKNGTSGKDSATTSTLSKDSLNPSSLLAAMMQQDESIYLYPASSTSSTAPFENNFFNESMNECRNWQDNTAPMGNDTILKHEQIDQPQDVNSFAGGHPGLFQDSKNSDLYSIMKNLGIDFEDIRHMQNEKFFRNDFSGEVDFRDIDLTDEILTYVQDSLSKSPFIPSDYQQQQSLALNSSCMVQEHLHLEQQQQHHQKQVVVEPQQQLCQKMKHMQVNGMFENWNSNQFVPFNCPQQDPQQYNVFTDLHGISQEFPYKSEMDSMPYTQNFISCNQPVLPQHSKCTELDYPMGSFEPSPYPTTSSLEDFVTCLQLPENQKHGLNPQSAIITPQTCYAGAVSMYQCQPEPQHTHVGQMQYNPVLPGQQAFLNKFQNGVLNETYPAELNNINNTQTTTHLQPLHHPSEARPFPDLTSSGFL

Row | Compound | Potency [1] | Potency [2] | Potency [3] | Potency [4] | Potency [5] | Potency [6] | outcome [7] | outcome [8]
1 | CC(C)C[C@H](NC(=O)[C@H](Cc1ccccc1)NC(=O)c1cnccn1)B(O)O | 1.33 µM (active) | inactive | 376 nM (active) and 335 nM (active) | 0.0841 µM (active) | 0.0237 µM (active) | 0.335 µM (active) | inactive | 
2 | O=C(O)c1cccc(C(=O)O)c1C(=O)O | inactive | inactive | inactive | inactive |  |  |  | inactive
3 | Oc1ccc(CCNCCCCCCNCCc2ccccc2)cc1O | inactive | inactive | inactive | inactive | inactive | inactive |  | 
4 | CC(=O)S[C@H](C(=O)N[C@H]1Cc2ccccc2[C@H]2CCC[C@@H](C(=O)O)N2C1=O)C(C)C | inactive | inactive | inactive |  | inactive | inactive | inactive | inactive
5 | COc1cc(CNC(=O)CCCC/C=C/C(C)C)ccc1O | inactive | inactive | inactive | inactive | 47.3 µM (active) | inactive | inactive | inactive
6 | CCc1ccc2c(c1)C(=O)c1ccccc1C2=O | inactive | 27.3 µM (active) | inactive | inactive | 34.4 µM (active) | inactive |  | inactive
7 | CCc1ccc(C(=O)C(C)CN2CCCCC2)cc1 (stereo not drawn) | inactive | inactive | inactive | inactive | 23.7 µM (active) |  | inactive | inactive
8 | CCOC(C)OCC | inactive | inactive | inactive | inactive |  |  |  | 
9 | O=Cc1ccc([N+](=O)[O-])cc1 | inactive | inactive | inactive | inactive | inactive | inactive | inactive | inactive
10 | C=CCCC | inactive | inactive | inactive | inactive | inactive | inactive | inactive | inactive
11 | O=C(O)c1cc(C(=O)O)c(C(=O)O)cc1C(=O)O | inactive | inactive | inactive | inactive |  | inactive | inactive | inactive
12 | CC(=O)Nc1ccn(C2COC(COC(=O)c3ccccc3)O2)c(=O)n1 (stereo not drawn) | inactive | inactive | inactive | inactive | inactive | inactive | inactive | inactive
13 | C[C@H](CN1CCCC1)C(=O)c1ccc(C(F)(F)F)cc1 | inactive | inactive | inactive | inactive |  | inactive |  | inactive
14 | CCC1=C(C)CN(C(=O)NCCc2ccc(S(=O)(=O)NC(=O)NC3CCC(C)CC3)cc2)C1=O (stereo not drawn) | inactive | inactive | inactive | inactive |  | inactive |  | inactive
15 | CCCCCCCCCC(C)C=O (stereo not drawn) | inactive | inactive | inactive | inactive |  |  | inactive | 
16 | O=C(NC1CCN(CCc2c[nH]c3ccccc23)CC1)c1ccccc1 | inactive | 29.8 µM (active) | inactive | inactive |  | inactive | inactive | inactive
17 | Clc1nc2ccccc2nc1Cl | inactive | inactive | inactive | inactive | inactive | inactive | inactive | 
18 | CCCCCO | inactive | inactive | inactive | inactive | inactive | inactive | inactive | inactive
19 | OCC(O)c1ccccc1 (stereo not drawn) | inactive | inactive | inactive | inactive | inactive | inactive | inactive | inactive
20 | CCOCCn1c(N2CCCN(C)CC2)nc2ccccc21 | inactive | inactive | inactive |  | inactive | inactive | inactive | inactive
21 | CC1(C)[C@@H]2CC[C@]3(C2)[C@@H]1C(=O)CCC3(C)C | inactive | inactive | inactive | inactive | inactive | inactive | inactive | inactive
22 | C=C[Si](OCC)(OCC)OCC | inactive | inactive | inactive | inactive | inactive | inactive | inactive | inactive
23 | O=C(O)CCc1nc2ccccc2[nH]1 | inactive | inactive | inactive | inactive | inactive | inactive | inactive | inactive
24 | CC1=C(C)C(=O)C(C(CCCCCC(=O)O)c2ccccc2)=C(C)C1=O (stereo not drawn) | inactive | inactive | inactive | inactive |  | inactive | inactive | inactive
25 | O=C1c2ccccc2C(=O)C1c1ccc2cc(S(=O)(=O)O)cc(S(=O)(=O)O)c2n1 | 29.5 µM (active) | inactive | 33.1 µM (active) | inactive | 5.25 µM (active) | inactive | inactive | inactive
26 | O=C(Cl)c1ccc(F)c(Cl)c1 | inactive | inactive | inactive | inactive | inactive | inactive | inactive | inactive
